Measurements: PubChem BioAssay (NCI)
Compounds without any hit were thinned out: in the full panel of roughly 83,000, 20% have a hit.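 Single-concentration screen, 48 h exposure, 96-well plates. Endpoint: percent growth. Below 10 = active.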 A number with no mark means an inactive call. Activity calls are given as the source filed them.

Each compound was assayed on MDA-MB-468 breast (assay: NCI-60 one-dose screen, 48 h (100 = growth as untreated, 0 = no growth, -100 = all killed)). Conditions: 10 µM unless noted.
C/C=C/C1OCC(CC)C(CCC)O1 (stereo not drawn) gave a growth of 122%. Cc1ccc2c(c1)C(=O)C(c1c(-c3[nH]c(=O)c4ccc(C)cc4c3O)c(O)c3ccccc3c1O)=NC2=O was tested, and the growth was -23.1% (active). COc1ccc(/C=N/NC(=O)c2[nH]c3ccc(Br)cc3c2-c2ccccc2)s1 was tested, and the growth was -24% (active). With CCCCCSB(SCCCCC)c1ccccc1 the growth was 102%. For COc1cc2c3c(c1)nc(C)n3CCC2, the growth was 99.6%. In the case of Cc1ccc(NCN2C(=O)c3ccccc3C2=O)c(C)n1, the growth is reported as 98.5%. With C/C(=N\NC(=O)c1ccccc1N)c1ccccc1O the growth was 15.5%. For CCCCC1=C(Br)C(=O)c2nc(C)ccc2C1=O, the growth was 92.6%. COc1ccc2c(c1)C(C)Cc1c(Cl)nc(C)nc1N2C (stereo not drawn) showed a growth of 25.8%. For O=C1Nc2c(ccc(Cl)c2Cl)/C1=C\c1ccc(C(F)(F)F)cc1, the growth was 92.8%. For COc1cc(-c2nn(C)nc2-c2cc3ccccc3s2)cc(OC)c1OC, the growth was 39.8%. CCOC(=O)C(CSC(c1ccccc1)(c1ccccc1)c1ccccc1)NC(=O)C(CSC(c1ccccc1)(c1ccccc1)c1ccccc1)NC(c1ccccc1)(c1ccccc1)c1ccccc1 (stereo not drawn) gave a growth of 101%. Work on O=c1cc2oc3cc(O)c(O)cc3c(-c3ccccc3O)c-2cc1O yielded a growth of 93.9%. In the case of CSC(=S)N/N=C(\C)c1ccccn1, the growth is reported as -19.5% (active). Work on COc1ccc(-c2cc(-c3cc(OC)c(OC)c(OC)c3)c(C#N)c(N3CCOCC3)n2)cc1O yielded a growth of 76.7%. With CNC(C)=O the growth was 102%. Compound O=C(CCCCCNC(=O)c1cc(=O)c(O)co1)Nc1ccccc1 has a growth of 108%. For NC(CCl)=NCC12CC3CC(CC(C3)C1)C2, the growth was -31.3% (active). O=c1n(CC2CO2)c(=O)n(CC2CO2)c(=O)n1CC1CO1 (stereo not drawn) gave a growth of 56.7%. With Cc1cc(C)c(CCc2cc(C)c(C)cc2C)cc1C the growth was 109%. CC1=CCC(OC(=O)C(C)(O)CCC(O)(C(=O)OC2(C)C=CC(O)(C(C)C)CC2)C(C)C)(C(C)C)CC1 (stereo not drawn) gave a growth of 107%. In the case of COc1ccc(/C=C/C(=O)c2cccc(NC(=O)CSc3nc4ccccc4c(=O)n3-c3ccccc3)c2)cc1OC, the growth is reported as 108%. With CSc1nc2nc3c(c(-c4ccc(C)cc4)c2c(=O)[nH]1)CN(C)C/C3=C\c1ccc(C)cc1 the growth was 74.7%. With COc1cc(/C(=C2/O[C@@H]([C@H]3COC(C)(C)O3)[C@H]3OC(C)(C)O[C@@H]23)c2ccc3c(c2)OCO3)cc(OC)c1OC the growth was 69.6%. For CCCCCCCCCCCCCC(=O)Oc1ccc[nH]c1=O, the growth was 89.4%. C=C1CC2(OC1=O)C(=O)N(C)c1ccc(I)cc12 (stereo not drawn) was tested, and the growth was -79.2% (active). With O=C(O)CC1Cc2ccccc2C1C(=O)O (stereo not drawn) the growth was 106%. CCC(C)(CC)c1ccc(O)c(C)c1 showed a growth of 101%.
